Laboratory results reported in PubChem BioAssay (Tox21).
Records with an inconclusive call do not appear. Calls of active or inactive are those of the source. Calls follow the shape of the dose curve; as a rule, active = well fitted inhibition curve with a large enough effect in the repeat runs; inconclusive = weak or mixed curves; inactive = no such curve, though single readings can be large or run the other way.

Target: Cytochrome P450 2D6 (Homo sapiens) (UniProt P10635)
Assay: Cytochrome P450 Family 2 Subfamily D Member 6 (CYP2D6) small molecule antagonists: luciferase reporter qHTS assay (AID 1671196); also: nearly all actives have a fitted effect of over 50% in size
Conditions: P450-Glo CYP2D6 enzyme assay, luciferin luminescence, 1 h; series mostly up to 115 µM; activity change, negative = inhibition: at the top concentration
Method in brief: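 Inhibition of CYP2D6 was gauged by loss of luminescence, since light produced tracks the luciferin generated from a proluciferin substrate. A 10 min room-temperature preincubation preceded 1 h NADPH-supported turnover.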
% is scaled to controls: 0 for no effect and ±100 for the full control effect; potency is read from the fitted curve at half-maximal effect.

Sequence of Cytochrome P450 2D6 (Homo sapiens) (P10635 whole entry, looked up): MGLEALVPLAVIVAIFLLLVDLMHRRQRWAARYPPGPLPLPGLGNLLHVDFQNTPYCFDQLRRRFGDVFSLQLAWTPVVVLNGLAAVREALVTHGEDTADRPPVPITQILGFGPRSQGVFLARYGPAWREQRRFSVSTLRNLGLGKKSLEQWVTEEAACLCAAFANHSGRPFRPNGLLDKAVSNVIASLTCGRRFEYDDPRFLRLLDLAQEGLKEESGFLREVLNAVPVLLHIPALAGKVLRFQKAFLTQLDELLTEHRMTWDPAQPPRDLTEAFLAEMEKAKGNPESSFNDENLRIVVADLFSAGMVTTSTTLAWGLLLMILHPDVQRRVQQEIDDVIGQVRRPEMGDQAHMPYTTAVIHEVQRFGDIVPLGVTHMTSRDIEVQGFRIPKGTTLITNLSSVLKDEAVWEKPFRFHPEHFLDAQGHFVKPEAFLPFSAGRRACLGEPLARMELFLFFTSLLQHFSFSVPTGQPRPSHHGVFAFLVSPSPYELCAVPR

| Compound | activity change, negative = inhibition | Potency |
| --- | --- | --- |
| C=CCCCCCCCCC=O | -15.8% (inactive) | – |
| CC(C)(O)C(=O)c1ccccc1 | -3.35% (inactive) | – |
| CC(C)NCCCC1(C(N)=O)c2ccccc2-c2ccccc21 | – | 2.45 µM (active) |
| O=C1OC(=O)C2CCCCC12 (stereo not given) | -15% (inactive) | – |
| CC(=O)CC(C)(C)C1CCCCC1 | -0.395% (inactive) | – |
| CC(C[N+](C)(C)C)OC(N)=O (stereo not given) | -7.48% [at 53 µM] (inactive) | – |
| O=C1CC2CC1C1CCCC21 (stereo not given) | -7.09% (inactive) | – |
| CCC=O | 0.46% (inactive) | – |
| CC(=O)CC(C)C | -0.0017% (inactive) | – |
| COC(=O)[C@@H](N)Cc1ccc(O)c(O)c1 | -85.7% [at 53 µM] (inactive) | – |
| CC/C=C\CC/C=C/C(OCC)OCC | -27.3% (inactive) | – |
| CO[Si](CCCOCC1CO1)(OC)OC (stereo not given) | – | inactive |
| CCOC(=O)c1ccc(C)cc1 | -10.1% (inactive) | – |
| NC(CSCC(=O)O)C(=O)O (stereo not given) | -18.4% [at 53 µM] (inactive) | – |
| CC(C)NCC(O)c1ccc(NS(C)(=O)=O)cc1 (stereo not given) | – | 36 µM (active) |
| O=c1cc(CO)occ1O | -5.04% [at 53 µM] (inactive) | – |
| CCN(CC)CCNC(=O)c1cc(S(C)(=O)=O)ccc1OC | – | 12.3 µM (active) |

| Compound | activity change, negative = inhibition | Potency |
| --- | --- | --- |
| N[C@H](C(=O)O)c1ccc(O)cc1 | -10.2% [at 23.6 µM] (inactive) | – |
| O=C(O)CCCl | -15.9% (inactive) | – |
| CC(C)c1cc2c(cc1S(=O)(=O)O)[C@@]1(C)CCC[C@@](C)(C(=O)O)[C@@H]1CC2 | -4.03% [at 53 µM] (inactive) | – |
| CO[C@]12C[C@@H](COC(=O)c3cncc(Br)c3)CN(C)[C@@H]1Cc1cn(C)c3cccc2c13 | – | 0.0692 µM (active) |
| CCn1ccnc1CC1COc2ccccc2O1 (stereo not given) | – | 0.776 µM (active) |
| OCCOc1ccc(OCCO)cc1 | 0.392% (inactive) | – |
| CCS(=O)(=O)c1ccc(OC)c(C(=O)OC)c1 | 1.19% [at 53 µM] (inactive) | – |
| COC(=O)c1cc(C(=O)OC)cc(S(=O)(=O)O)c1 | -2.55% (inactive) | – |
| CCCCCCCCCCCCN(CCCCCCCCCCCC)CCCCCCCCCCCC | 1.13% (inactive) | – |
| Cc1sccc1Br | -2.81% [at 53 µM] (inactive) | – |
| CN1C(=O)N(C)C(O)C1O (stereo not given) | -9.1% (inactive) | – |
| COC(=O)CCSCCC(=O)OC | -9.24% (inactive) | – |
| O=[N+]([O-])c1ccc(F)cc1F | -1.54% (inactive) | – |
| CCO[Si](CCC1CCC2OC2C1)(OCC)OCC (stereo not given) | -21.9% (inactive) | – |
| CN1N=C(C(N)=O)CCC1=O | 3.23% [at 53 µM] (inactive) | – |
| Cc1ccc(Cl)cc1Cl | -2.21% (inactive) | – |
| C=C(C)C(=O)OCCCCCCCC(C)C | -14.9% (inactive) | – |

Target: Cytochrome P450 2C19 (Homo sapiens) (UniProt P33261)
Sequence (P33261 whole entry, looked up): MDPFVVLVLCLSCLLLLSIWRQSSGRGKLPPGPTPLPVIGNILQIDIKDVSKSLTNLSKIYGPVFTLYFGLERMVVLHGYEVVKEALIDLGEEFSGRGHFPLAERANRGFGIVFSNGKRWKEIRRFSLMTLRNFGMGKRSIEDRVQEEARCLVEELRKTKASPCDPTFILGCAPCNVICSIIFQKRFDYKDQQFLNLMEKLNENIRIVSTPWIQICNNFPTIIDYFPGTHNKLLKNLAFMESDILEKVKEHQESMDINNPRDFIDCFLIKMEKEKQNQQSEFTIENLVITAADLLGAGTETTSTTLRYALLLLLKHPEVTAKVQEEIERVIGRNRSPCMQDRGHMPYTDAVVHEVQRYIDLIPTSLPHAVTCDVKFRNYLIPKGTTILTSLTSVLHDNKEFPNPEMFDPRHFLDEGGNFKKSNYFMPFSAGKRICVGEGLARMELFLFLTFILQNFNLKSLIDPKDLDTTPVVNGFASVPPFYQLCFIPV
Assay: Cytochrome P450 Family 2 Subfamily C Member 19 (CYP2C19) small molecule antagonists: luciferase reporter qHTS assay (AID 1671197); also: nearly all actives have a fitted effect of over 65% in size
Conditions: P450-Glo CYP2C19 enzyme, luciferin luminescence, 1 h; series mostly up to 52.9 µM; activity change, negative = inhibition: at the top concentration
Method in brief: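 Inhibition of CYP2C19 was scored from loss of luminescence in a P450-Glo proluciferin substrate assay, NADPH-started and run 1 h at 37C, with ketoconazole as positive control.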

| Compound | Potency | activity change, negative = inhibition |
| --- | --- | --- |
| C=CCCCCCCCCC=O | 79.6 µM (active) | – |
| CC(C)(O)C(=O)c1ccccc1 | 39.9 µM (active) | – |
| CC(C)NCCCC1(C(N)=O)c2ccccc2-c2ccccc21 | – | -7.24% (inactive) |
| O=C1OC(=O)C2CCCCC12 (stereo not given) | – | 21.9% [at 115 µM] (inactive) |
| CC(=O)CC(C)(C)C1CCCCC1 | – | 0.606% [at 115 µM] (inactive) |
| CC(C[N+](C)(C)C)OC(N)=O (stereo not given) | – | 17.7% (inactive) |
| O=C1CC2CC1C1CCCC21 (stereo not given) | – | 21% [at 115 µM] (inactive) |
| CCC=O | – | 7.3% [at 115 µM] (inactive) |
| CC(=O)CC(C)C | – | -3.97% [at 115 µM] (inactive) |
| COC(=O)[C@@H](N)Cc1ccc(O)c(O)c1 | – | -10.3% (inactive) |
| CC/C=C\CC/C=C/C(OCC)OCC | 56.4 µM (active) | – |
| CO[Si](CCCOCC1CO1)(OC)OC (stereo not given) | – | -1.31% [at 115 µM] (inactive) |
| CCOC(=O)c1ccc(C)cc1 | – | 23.9% [at 115 µM] (inactive) |
| NC(CSCC(=O)O)C(=O)O (stereo not given) | – | 23.5% (inactive) |
| CC(C)NCC(O)c1ccc(NS(C)(=O)=O)cc1 (stereo not given) | – | -1.03% [at 115 µM] (inactive) |
| O=c1cc(CO)occ1O | – | 25% (inactive) |
